Results filed as inconclusive are left out. The source made the active and inactive calls. Unless noted, calls come from the whole dose curve; as a rule, active = well fitted curve in the direction sought with a large enough effect in the repeat runs; inconclusive = weak or mixed curves; inactive = no such curve, though single readings can be large; an effect the other way counts as inactive or inconclusive.
Assays:
[1] = biological target: Thyrotropin receptor (Homo sapiens) (UniProt P16473); assay: qHTS assay to identify small molecule agonists of the thyroid stimulating hormone receptor (TSHR) signaling pathway (AID 1224843; calls by dose curve; note: nearly all actives have a fitted effect of over 45% in size)
How it was run: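 Agonist activity read as cAMP rise via d2/cryptate HTRF competition, 1 h room-temperature detection, in HEK293 cells expressing TSHR. Fifteen-point titrations, each run in triplicate, with a 30 min room-temperature incubation beforehand.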

[2] = qHTS assay to identify small molecule agonists of H2AX (AID 1224845; active = well fitted activation curve with a large enough effect in the signal ratio in the repeat runs, not every such curve was filed as active; the % refers to the signal ratio)
How it was run: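 Phospho-H2AX Ser139 measured by HTRF (ex 320 nm; em 665 and 620 nm) after 24 hr antibody incubation. Compounds, 15 concentrations, 0.76% DMSO, were applied to CHO-K1 cells for 3hr at 37C before lysis.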

[3] = qHTS assay to identify small molecule agonists of the hypoxia (HIF-1) signaling pathway (AID 1224846; active = well fitted activation curve with a large enough effect in the signal ratio in the repeat runs, not every such curve was filed as active; the % refers to the signal ratio)
How it was run: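 Compounds added to ME-180 cells carrying hypoxia-response-element beta-lactamase reporter (0.5% dialyzed FBS, 5 h preplating), 17 h at 37C; agonist activity detected by CCF4-AM B/G FRET read-out.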

[4] = qHTS assay to identify small molecule agonists of H2AX - cell viability counter screen (AID 1224847; calls by dose curve; note: top concentration of the series differs between compounds; nearly all actives have a fitted effect of over 30% in size)
How it was run: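 Quantitative HTS viability measurement: CHO-K1 wild-type cells in serum (10% FBS) medium, short 3 hr drug exposure at 37C with 0.76% DMSO, CellTiter-Glo luminescent detection.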

[5] = qHTS RealTime-Glo MT Cell Viability Assay in HepG2 cells - 24 hour (AID 1224867); note: nearly all actives have a fitted effect of over 50% in size
How it was run: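 Cell number in HepG2 cultures estimated from NanoLuc luminescence generated by metabolic reduction of a prosubstrate by living cells. The homogeneous, nonlytic format allowed repeated reads at 0, 8, 16, 24, 32 and 40 h of compound exposure.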

[6] = qHTS RealTime-Glo MT Cell Viability Assay in HEK293 cells - 32 hour (AID 1224868); note: top concentration of the series differs between compounds; nearly all actives have a fitted effect of over 50% in size
How it was run: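 Homogeneous bioluminescent viability format in HEK293 cells (600 cells/well). Following 5 h at 37 C/5% CO2, 23 nL compound was pintooled; the signal was measured repeatedly during 40 h incubation.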

[7] = A CellTox Green Cytotoxicity Assay to monitor cytotoxicity in HEK293 cells - 0 hour (AID 1224869); note: nearly all actives have a fitted effect of over 50% in size
How it was run: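 Fluorescence from a DNA-binding dye excluded by viable cells was measured repeatedly in the same HEK293 wells (600 cells/well) during continuous compound exposure at 37 C. Each assay gives one read point: 0, 8, 16, 24, 32 or 40 h.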

[8] = qHTS assay to identify small molecule antagonists of the estrogen related receptor (ERR) signaling pathway from Tox21 library (AID 1224848); note: nearly all actives have a fitted effect of over 50% in size
How it was run: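 Luciferase luminescence (ONE-Glo, 30 min room temperature) was the read-out. Cells of the NTP-supplied ERR line, 2,000 per well, were given 6 h at 37 C before compound addition in DMSO and 18 h exposure at 37 C.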

[9] = qHTS assay to identify small molecule agonists of the estrogen related receptor (ERR) signaling pathway from Tox21 library (AID 1224849; calls by dose curve; note: nearly all actives have a fitted effect of over 15% in size); conditions: ERR reporter cell line, ONE-Glo luciferase, 18 h; at 92.4 µM (top of the series) unless noted
How it was run: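 Luminescent agonist read-out (One-Glo, 30-minute room-temperature incubation) following 18-hour compound treatment at 37 C of the ERR cell line, which had been plated 6 hours before dosing.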

[10] = qHTS assay to identify small molecule agonists of the hypoxia (HIF-1) signaling pathway - cell viability counter screen (AID 1224844; calls by dose curve; note: nearly all actives have a fitted effect of over 50% in size)
How it was run: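 Cytotoxicity measured by CellTiter-Glo ATP luminescence in the wells also read for beta-lactamase signal. Cells were HRE-bla ME-180 (2,000/well, 0.5% dialyzed FBS), exposed to compounds for 17 h at 37C.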
% is set by controls: 0 for no effect and ±100 for the full control effect.

Chain of Thyrotropin receptor (Homo sapiens) (P16473 whole entry, looked up): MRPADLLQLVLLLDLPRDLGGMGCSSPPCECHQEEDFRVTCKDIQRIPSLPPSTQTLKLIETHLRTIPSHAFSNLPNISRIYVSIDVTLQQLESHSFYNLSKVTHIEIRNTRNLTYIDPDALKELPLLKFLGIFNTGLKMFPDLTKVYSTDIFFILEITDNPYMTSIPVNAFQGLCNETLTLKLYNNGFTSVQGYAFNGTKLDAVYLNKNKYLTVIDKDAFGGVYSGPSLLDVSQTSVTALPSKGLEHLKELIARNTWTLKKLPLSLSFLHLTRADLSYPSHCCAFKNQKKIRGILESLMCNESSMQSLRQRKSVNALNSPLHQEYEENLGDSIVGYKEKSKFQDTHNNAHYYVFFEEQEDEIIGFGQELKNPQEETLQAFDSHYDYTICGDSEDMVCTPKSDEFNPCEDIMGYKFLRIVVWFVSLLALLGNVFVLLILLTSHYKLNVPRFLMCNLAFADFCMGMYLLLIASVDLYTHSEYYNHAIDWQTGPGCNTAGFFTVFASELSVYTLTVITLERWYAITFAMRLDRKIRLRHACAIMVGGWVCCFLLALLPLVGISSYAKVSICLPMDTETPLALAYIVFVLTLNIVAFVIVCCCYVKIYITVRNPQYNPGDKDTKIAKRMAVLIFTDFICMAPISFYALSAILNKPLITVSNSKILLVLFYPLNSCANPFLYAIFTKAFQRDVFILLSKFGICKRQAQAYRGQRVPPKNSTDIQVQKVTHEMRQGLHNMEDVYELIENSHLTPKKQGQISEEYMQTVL

NCCN1CCNC1=O
inactive: outcome [1] | outcome [2] | outcome [3] | Potency [4] | outcome [5] | Potency [6] | Potency [7]

CCCc1ccccc1O
inactive: outcome [1] | outcome [2] | outcome [3] | Potency [4] | outcome [5] | Potency [6] | Potency [7]

CCCCC1CCCCC(=O)O1 (stereo not given)
inactive: outcome [1] | outcome [2] | outcome [3] | Potency [4] | Potency [8] | activity change, positive = activation [9] 0.974% | Potency [6] | Potency [7]

CC1(C)SC(C)(C)SC(C)(C)S1
inactive: Potency [10] | outcome [2] | outcome [3] | Potency [4] | Potency [8] | activity change, positive = activation [9] -8.06% | outcome [5] | Potency [7]

CC(C)[N+](C)(C)CC(O)COc1cccc2ccccc12 (stereo not given)
inactive: outcome [1] | outcome [2] | outcome [3] | Potency [4] | Potency [6] | Potency [7]

CCOC(=O)Cn1c(=O)sc2cccc(Cl)c21
inactive: Potency [10] | outcome [2] | outcome [3] | Potency [4] | Potency [8] | activity change, positive = activation [9] -12% | Potency [6] | Potency [7]

CCCCN(CCO)CCO
inactive: Potency [10] | outcome [2] | outcome [3] | Potency [4] | Potency [8] | activity change, positive = activation [9] 3.71% | Potency [6] | Potency [7]

OCc1ccccn1
inactive: outcome [1] | outcome [2] | outcome [3] | Potency [4] | Potency [8] | activity change, positive = activation [9] 4.19% [at 42.5 µM] | outcome [5] | Potency [6] | Potency [7]

NC(=O)c1c(Cl)cccc1Cl
inactive: Potency [10] | outcome [2] | outcome [3] | Potency [4] | Potency [8] | activity change, positive = activation [9] -1.3% | Potency [6]

CC(C)c1cccc(O)c1
inactive: outcome [1] | outcome [2] | outcome [3] | Potency [8] | activity change, positive = activation [9] 1.69% | Potency [6]

CCO[Si](CCCN=C=O)(OCC)OCC
inactive: outcome [1] | outcome [2] | outcome [3] | Potency [4] | Potency [8] | activity change, positive = activation [9] -6.45% | outcome [5] | Potency [6] | Potency [7]

CC12CCC(CC1=O)C2(C)C (stereo not given)
inactive: Potency [10] | outcome [2] | outcome [3] | Potency [4] | Potency [8] | activity change, positive = activation [9] 2.86% | Potency [6] | Potency [7]

CC(C)(O)c1ccccc1
inactive: Potency [10] | outcome [2] | outcome [3] | Potency [4] | Potency [8] | outcome [5] | Potency [6] | Potency [7]

C=C(C)C1CC=C(C)C(O)C1 (stereo not given)
inactive: Potency [10] | outcome [2] | outcome [3] | Potency [4] | Potency [8] | activity change, positive = activation [9] 2.44% | outcome [5] | Potency [6] | Potency [7]

COC(=O)CCCCCCCCC(=O)OC
inactive: Potency [10] | outcome [2] | outcome [3] | Potency [4] | Potency [8] | activity change, positive = activation [9] 0.842% | outcome [5] | Potency [6]

CCCCCCOC(=O)c1ccccc1O
inactive: Potency [10] | outcome [2] | outcome [3] | Potency [4] | Potency [8] | activity change, positive = activation [9] 8.56% | outcome [5] | Potency [6]

COC(=O)c1ccc(C(=O)OC)c(C(=O)OC)c1
inactive: outcome [1] | outcome [2] | outcome [3] | Potency [4] | Potency [8] | activity change, positive = activation [9] -1.41% | outcome [5] | Potency [6] | Potency [7]

CCCCCCC(=O)OCC
inactive: Potency [10] | outcome [2] | outcome [3] | Potency [4] | Potency [8] | activity change, positive = activation [9] 6.4% | outcome [5] | Potency [6] | Potency [7]

CNC(=O)c1c(I)c(NC(=O)CCCCC(=O)Nc2c(I)c(C(=O)O)c(I)c(C(=O)NC)c2I)c(I)c(C(=O)O)c1I
inactive: Potency [10] | outcome [2] | outcome [3] | Potency [4] | Potency [8] | activity change, positive = activation [9] 8.83% [at 42.5 µM] | outcome [5] | Potency [6] | Potency [7]

O=[N+]([O-])c1ccc(Oc2ccc([N+](=O)[O-])cc2)cc1
inactive: Potency [10] | outcome [2] | outcome [3] | Potency [4] | Potency [8] | activity change, positive = activation [9] -4.74% | outcome [5] | Potency [7]

C1CCCCCCCCCCC1
inactive: activation [1] -4.17% [at 19 µM] | activation (H2AX phosphorylation) [2] 1.29% [at 31.6 µM] | activation [3] 0.351% [at 15.8 µM] | activity change, negative = cytotoxicity [4] 0.456% [at 31.6 µM] | activity, negative = inhibition [8] -2.47% [at 19 µM] | activity change, positive = activation [9] -0.61% [at 19 µM] | activity change, negative = cytotoxicity [5] 3.08% [at 15.8 µM] | cytotoxicity [7] -14.8% [at 15.8 µM]

C1COCCO1
inactive: Potency [10] | outcome [2] | outcome [3] | Potency [4] | Potency [8] | activity change, positive = activation [9] 5.15% | outcome [5] | Potency [6]

Reference: PubChem BioAssay (Tox21)
